In PMC5540273 (PLoS ONE, 2017):
Several values for one entry are separate records, joined by “and”; a condition that tells them apart may be missing. Identical values can stand only once. Like-named read-outs stand apart in the source and are kept apart here.

How the values were obtained:
Conditions in all cases: n = 1
[1] = test system: PHKG1
[2] = test system: PHKG2
[3] = test system: PIK3C2B
[4] = test system: PIK3C2G
[5] = test system: PIK3CA
[6] = test system: PIK3CB
[7] = test system: PIK3CD
[8] = test system: PIK3CG
[9] = test system: T1, PIK4CB
T1 construct: gene PI4KB

[10] = test system: PIKFYVE
[11] = concentration: 1 μM, replicates: in singlicate
[12] = concentration: 1 μM,replicates: in singlicate, 1 µM
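Note: KINOMEscan kinase panel screen.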

In the case of `Fc1cccc(COc2nnc(-c3ccc4c(c3)CCO4)o2)c1`, the “%Inh” value [1, 11] is reported as 0%, the “%Inh” value [2, 11] is reported as 0% and the “%Inh” value [3, 11] is reported as 0%. For the same compound, the “%Inh” value [4, 11] was 0%, the “%Inh” value [5, 11] was 0% and the “%Inh” value [6, 11] was 14%. The “%Inh” value [7, 11] was 17%, the “%Inh” value [8, 11] was 7% and the “%Inh” value [9, 11] was 0%. The “%Inh” value [10, 11] was 24%.
In the case of `O=C(O)COc1ncnc2cc(-c3ccc4[nH]ncc4c3)sc12`, the “%Inh” value [1, 11] is reported as 13%, the “%Inh” value [2, 11] is reported as 3% and the “%Inh” value [3, 11] is reported as 0%. For the same compound, the “%Inh” value [4, 11] was 23%, the “%Inh” value [5, 11] was 0% and the “%Inh” value [6, 11] was 47%. The “%Inh” value [7, 11] was 5%, the “%Inh” value [8, 11] was 0% and the “%Inh” value [9, 11] was 35%. For the same compound, the “%Inh” value [10, 11] was 12%.
With `CC(C)(C)c1ccc(C(=O)Nc2cn3cc(-c4cccnc4)ccc3n2)cc1` the “%Inh” value [1, 11] was 8%, the “%Inh” value [2, 11] was 34% and the “%Inh” value [3, 11] was 0%. The “%Inh” value [4, 11] was 24%, the “%Inh” value [5, 11] was 0% and the “%Inh” value [6, 11] was 45%. The “%Inh” value [7, 11] was 0%, the “%Inh” value [8, 11] was 0% and the “%Inh” value [9, 11] was 16%. For the same compound, the “%Inh” value [10, 11] was 22%.
In the case of `Cc1ccc(NC(=O)Nc2cccc(Cl)c2)cc1-c1ccc(C(=O)Nc2ccncc2)cc1` [GSK1398468], the “%Inh” value [1, 11] is reported as 0%, the “%Inh” value [2, 11] is reported as 11% and the “%Inh” value [3, 11] is reported as 0%. For the same compound, the “%Inh” value [4, 11] was 0%, the “%Inh” value [5, 11] was 8% and the “%Inh” value [6, 11] was 0%. The “%Inh” value [7, 11] was 0%, the “%Inh” value [8, 11] was 0% and the “%Inh” value [9, 11] was 0%. For the same compound, the “%Inh” value [10, 11] was 2%.
In the case of `CS(=O)(=O)c1ccc(-c2nc3n(c2-c2ccncc2)CCC3)cc1` [SKF-105942], the “%Inh” value [1, 11] is reported as 3%, the “%Inh” value [2, 11] is reported as 0% and the “%Inh” value [3, 11] is reported as 0%. For the same compound, the “%Inh” value [4, 11] was 0%, the “%Inh” value [5, 11] was 0% and the “%Inh” value [6, 11] was 0%. For the same compound, the “%Inh” value [7, 11] was 0%, the “%Inh” value [8, 11] was 0% and the “%Inh” value [9, 11] was 100%. For the same compound, the “%Inh” value [10, 11] was 0%.
`Cc1ccc(NC(=O)Nc2cccc(C(F)(F)F)c2)cc1` [GSK955403] was tested, and the “%Inh” value ([1]; 1 µM) was 12%, the “%Inh” value ([2]; 1 µM) was 15% and the “%Inh” value ([3]; 1 µM) was 1%. For the same compound, the “%Inh” value ([4]; 1 µM) was 36%, the “%Inh” value ([5]; 1 µM) was 5% and the “%Inh” value ([6]; 1 µM) was 0%. The “%Inh” value ([7]; 1 µM) was 0%, the “%Inh” value ([8]; 1 µM) was 9% and the “%Inh” value ([9]; 1 µM) was 0%. The “%Inh” value ([10]; 1 µM) was 0%.
In the case of `Cl.O=C(Nc1cccc(-c2nn3ncccc3c2-c2ccnc(Nc3cccnc3)n2)c1)c1c(F)cccc1F` [GSK312879], the “%Inh” value [1, 11] is reported as 8%, the “%Inh” value [2, 11] is reported as 18% and the “%Inh” value [3, 11] is reported as 0%. The “%Inh” value [4, 11] was 0%, the “%Inh” value [5, 11] was 0% and the “%Inh” value [6, 11] was 0%. For the same compound, the “%Inh” value [7, 11] was 0%, the “%Inh” value [8, 11] was 0% and the “%Inh” value [9, 11] was 11%. For the same compound, the “%Inh” value [10, 11] was 52%.
For `O=C(Nc1n[nH]c2nc(-c3nccs3)c(Br)cc12)C1CC1` [SB-742251], the “%Inh” value [1, 11] was 0%, the “%Inh” value [2, 11] was 0% and the “%Inh” value [3, 11] was 0%. The “%Inh” value [4, 11] was 0%, the “%Inh” value [5, 11] was 0% and the “%Inh” value [6, 11] was 0%. For the same compound, the “%Inh” value [7, 11] was 0%, the “%Inh” value [8, 11] was 0% and the “%Inh” value [9, 11] was 0%. The “%Inh” value [10, 11] was 14%.
In the case of `Cc1cccc(-c2nc(-c3ccc(S(C)(=O)=O)cc3)sc2-c2ccnc(NCCc3ccccc3)c2)c1`, the “%Inh” value [1, 11] is reported as 0%, the “%Inh” value [2, 11] is reported as 9% and the “%Inh” value [3, 11] is reported as 0%. The “%Inh” value [4, 11] was 18%, the “%Inh” value [5, 11] was 1% and the “%Inh” value [6, 11] was 11%. For the same compound, the “%Inh” value [7, 11] was 26%, the “%Inh” value [8, 11] was 17% and the “%Inh” value [9, 11] was 0%. For the same compound, the “%Inh” value [10, 11] was 0%.
With `CN1C(=O)C(Nc2ccc(Cl)c(C(=O)O)c2)=C(c2ccc(Cl)cc2)C1=O` [SB-404290] the “%Inh” value [1, 11] was 0%, the “%Inh” value [2, 11] was 0% and the “%Inh” value [3, 11] was 34%. The “%Inh” value [4, 11] was 20%, the “%Inh” value [5, 11] was 7% and the “%Inh” value [6, 11] was 0%. The “%Inh” value [7, 11] was 0%, the “%Inh” value [8, 11] was 23% and the “%Inh” value [9, 11] was 16%. The “%Inh” value [10, 11] was 13%.
In the case of `Cc1cccc(-c2cc(Nc3ccncc3)c3ccccc3n2)n1` [GSK223675], the “%Inh” value [1, 11] is reported as 0%, the “%Inh” value [2, 11] is reported as 1% and the “%Inh” value [3, 11] is reported as 4%. For the same compound, the “%Inh” value [4, 11] was 0%, the “%Inh” value [5, 11] was 7% and the “%Inh” value [6, 11] was 0%. The “%Inh” value [7, 11] was 0%, the “%Inh” value [8, 11] was 7% and the “%Inh” value [9, 11] was 21%. For the same compound, the “%Inh” value [10, 11] was 23%.
`Cc1nnc(-c2ccc3occ(-c4ccc(S(C)=O)cc4)c3c2)[nH]1` (stereo not drawn) was tested, and the “%Inh” value [1, 11] was 15%, the “%Inh” value [2, 11] was 16% and the “%Inh” value [3, 11] was 3%. For the same compound, the “%Inh” value [4, 11] was 17%, the “%Inh” value [5, 11] was 9% and the “%Inh” value [6, 11] was 28%. The “%Inh” value [7, 11] was 0%, the “%Inh” value [8, 11] was 5% and the “%Inh” value [9, 11] was 0%. The “%Inh” value [10, 11] was 17%.
With `COc1cc2ncnc(Nc3ccc4nc(-c5ccccc5)[nH]c4c3)c2cc1OC.Cl` [GW282450] the “%Inh” value [1, 11] was 0%, the “%Inh” value [2, 11] was 6% and the “%Inh” value [3, 11] was 0%. For the same compound, the “%Inh” value [4, 11] was 0%, the “%Inh” value [5, 11] was 0% and the “%Inh” value [6, 11] was 0%. The “%Inh” value [7, 11] was 0%, the “%Inh” value [8, 11] was 0% and the “%Inh” value [9, 11] was 0%. The “%Inh” value [10, 11] was 0%.
In the case of `CSc1nn2c(=O)cc(N3CCOCC3)nc2n1Cc1cccc(C(F)(F)F)c1C` [GSK2363608], the “%Inh” value [1, 11] is reported as 0%, the “%Inh” value [2, 12] is reported as 5% and 0% and the “%Inh” value [3, 12] is reported as 25% and 20%. The “%Inh” value [4, 11] was 0%, the “%Inh” value [5, 11] was 9% and the “%Inh” value [6, 12] was 97% and 100%. The “%Inh” value ([7]; 1 µM) was 94.4% and 94.3%, the “%Inh” value [8, 12] was 17% and 16% and the “%Inh” value [9, 12] was 14% and 4%. The “%Inh” value [10, 11] was 0%.
`O=C1NC(=O)C(N2CCc3ccccc32)=C1c1ccccc1Cl` [SB-373598] was tested, and the “%Inh” value [1, 11] was 0%, the “%Inh” value [2, 11] was 23% and the “%Inh” value [3, 11] was 1%. The “%Inh” value [4, 11] was 0%, the “%Inh” value [5, 11] was 0% and the “%Inh” value [6, 11] was 0%. For the same compound, the “%Inh” value [7, 11] was 10%, the “%Inh” value [8, 11] was 12% and the “%Inh” value [9, 11] was 0%. The “%Inh” value [10, 11] was 0%.
For `CCCc1ccc(S(=O)(=O)NC2CCN(c3ccnc(Nc4ccc(F)cc4)n3)C2)cc1` (stereo not drawn) [GSK1379715], the “%Inh” value [1, 11] was 0%, the “%Inh” value [2, 11] was 0% and the “%Inh” value [3, 11] was 0%. For the same compound, the “%Inh” value [4, 11] was 0%, the “%Inh” value [5, 11] was 0% and the “%Inh” value [6, 11] was 0%. The “%Inh” value [7, 11] was 34%, the “%Inh” value [8, 11] was 0% and the “%Inh” value [9, 11] was 0%. The “%Inh” value [10, 11] was 0%.
`COC(=O)c1c(-c2ccccc2)c2cc(C(=O)O)ccc2c(=O)n1Cc1ccccc1` was tested, and the “%Inh” value [1, 11] was 0%, the “%Inh” value [2, 11] was 24% and the “%Inh” value [3, 11] was 3%. The “%Inh” value [4, 11] was 0%, the “%Inh” value [5, 11] was 0% and the “%Inh” value [6, 11] was 13%. The “%Inh” value [7, 11] was 0%, the “%Inh” value [8, 11] was 7% and the “%Inh” value [9, 11] was 0%. For the same compound, the “%Inh” value [10, 11] was 2%.
With `Cl.c1ccc(-c2n[nH]cc2-c2ccnc(-c3ccc(CN4CCOCC4)cc3)c2)nc1` [GW776245] the “%Inh” value [1, 11] was 0%, the “%Inh” value [2, 11] was 14% and the “%Inh” value [3, 11] was 16%. For the same compound, the “%Inh” value [4, 11] was 0%, the “%Inh” value [5, 11] was 0% and the “%Inh” value [6, 11] was 0%. The “%Inh” value [7, 11] was 0%, the “%Inh” value [8, 11] was 33% and the “%Inh” value [9, 11] was 0%. The “%Inh” value [10, 11] was 0%.
